# Data as given in PubChem BioAssay (NCATS).
# Unmarked numbers belong to inactive results. Results filed as inconclusive are left out. The source made the active and inactive calls. Unless noted, the call rests on the fitted dose curve; in most records, active means well fitted curve in either direction with a large enough effect (not every such curve was filed as active); inconclusive means small, poorly fitted or top-dose-only effect, or another doubt; inactive means flat fitted curve, though single readings scatter.
# Experiments:
# [1] = molecular target: Lysosomal acid glucosylceramidase (Homo sapiens) (UniProt P04062); assay: Glucocerebrosidase-p2 (AID 348; in the data active means potency below about 10 µM; further: potency means the concentration at half of the fitted maximal effect); conditions: purified GBA, blue fluorogenic substrate, 40 min
# Sequence of Lysosomal acid glucosylceramidase (Homo sapiens) (P04062 whole entry, looked up): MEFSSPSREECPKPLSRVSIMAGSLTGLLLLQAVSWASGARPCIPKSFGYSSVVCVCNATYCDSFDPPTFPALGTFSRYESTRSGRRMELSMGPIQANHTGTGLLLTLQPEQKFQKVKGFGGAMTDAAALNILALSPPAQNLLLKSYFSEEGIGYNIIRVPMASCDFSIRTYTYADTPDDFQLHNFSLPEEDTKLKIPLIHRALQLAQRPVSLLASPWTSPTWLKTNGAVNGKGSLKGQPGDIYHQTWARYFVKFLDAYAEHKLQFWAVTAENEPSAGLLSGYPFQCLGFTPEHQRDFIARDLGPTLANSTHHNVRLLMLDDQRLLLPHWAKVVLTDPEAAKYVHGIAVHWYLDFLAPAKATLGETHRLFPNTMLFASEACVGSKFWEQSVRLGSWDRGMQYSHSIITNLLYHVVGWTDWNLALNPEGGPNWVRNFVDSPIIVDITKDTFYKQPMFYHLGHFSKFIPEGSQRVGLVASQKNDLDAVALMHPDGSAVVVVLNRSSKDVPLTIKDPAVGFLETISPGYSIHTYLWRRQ
# How it was run: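 Compounds titrated from 0.6 nM upwards against 0.2 nM enzyme in pH 5.9 citric acid/KH2PO4, taurocholate, tween-20; blue fluorogenic substrate 80 uM, 40 min room temperature, stopped and read Ex 365/Em 440 for AC50.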
# [2] = AP1 Signaling Pathway (AID 357); conditions: ME-180 AP-1-bla reporter, EGF-induced, beta-lactamase ratio, 5 h; at 7.69 µM (top of the series) unless noted; further: on the % scale 0 is the no-effect control and ±100 the full control effect
# How it was run: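 Read-out was the 460nm/530nm emission ratio (excitation 405nm) after CCF4 loading for 2.5 hours at room temperature. Cells carried an AP-1-driven beta-lactamase reporter, were stimulated with EC50 EGF plus compound for 5 hours, and AC50 values came from titrations.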
# [3] = molecular target: Cytochrome P450 1A2 (Homo sapiens) (UniProt P05177); assay: p450-cyp1a2 (AID 410; calls by dose curve; further: potency means the concentration at half of the fitted maximal effect;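 on activity change, negative = inhibition: -100% = full effect of reference inhibitor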); conditions: recombinant CYP1A2, luciferin-ME demethylation, luminescence; series mostly up to 11.4 µM
# Sequence of Cytochrome P450 1A2 (Homo sapiens) (P05177 whole entry, looked up): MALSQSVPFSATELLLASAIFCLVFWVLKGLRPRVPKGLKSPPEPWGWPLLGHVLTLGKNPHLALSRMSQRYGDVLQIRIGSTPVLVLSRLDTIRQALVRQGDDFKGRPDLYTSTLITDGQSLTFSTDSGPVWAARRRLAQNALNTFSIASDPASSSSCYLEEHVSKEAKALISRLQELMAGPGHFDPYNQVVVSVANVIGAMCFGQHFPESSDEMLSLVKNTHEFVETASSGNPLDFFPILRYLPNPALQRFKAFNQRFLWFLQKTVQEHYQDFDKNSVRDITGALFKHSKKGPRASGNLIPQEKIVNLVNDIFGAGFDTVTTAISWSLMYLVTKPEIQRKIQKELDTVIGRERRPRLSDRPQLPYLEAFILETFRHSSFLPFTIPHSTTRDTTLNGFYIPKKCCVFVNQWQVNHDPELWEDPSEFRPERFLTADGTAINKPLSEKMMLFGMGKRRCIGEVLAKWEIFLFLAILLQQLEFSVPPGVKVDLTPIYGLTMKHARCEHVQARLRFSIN
# How it was run: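 Inhibition was calculated relative to 57 uM furafylline (full inhibition). The reaction used human CYP1A2 at 20nM with Luciferin-ME at its Km, 100uM, driven by an NADPH-regenerating system for 60 min at room temperature.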
# [4] = NFAT Signaling Pathway (AID 444); conditions: Jurkat NFAT-bla M1, carbachol, beta-lactamase ratio, 5 h; at 7.69 µM (top of the series) unless noted;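 further: carbachol stimulus at about its EC50 of 1 µM final; on the % scale 0 is the no-effect control and ±100 the full control effect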
# How it was run: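 Read-out: CCF4 FRET ratio (460 nm/530 nm) after 1 h RT dye loading, used for %activity and AC50 from titration series. Cells: Jurkat NFAT-β-lactamase/M1 line, treated with compound plus 1 uM carbachol for 5 h, 37 °C.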
# [5] = Stat Signaling Pathway (AID 446); conditions: ME-180 SIE beta-lactamase reporter, IL-6 stimulated, 5 h; at 7.69 µM (top of the series) unless noted;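 further: ME-180 cervical cancer cells given 40 pM IL-6 alongside compound; SIE-controlled beta-lactamase reporter measured as 460/530 nm FRET emission ratio; on the % scale 0 is the no-effect control and ±100 the full control effect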
# How it was run: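 IL-6/STAT signaling read in ME-180 cells via an SIE beta-lactamase reporter. Stimulus was 40 pM IL-6 (its AC50) for 5 hrs, so both activation and inhibition register.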
# [6] = molecular target: Glucocorticoid receptor (Homo sapiens) (UniProt P04150); assay: GR-GFP Redistribution (AID 450;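 active means compounds whose dose series gives a full or clear partial fitted curve of increased nuclear translocation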; further: potency means the concentration at half of the fitted maximal effect); conditions: U2OS GR-GFP nuclear translocation, laser cytometry, 2 h
# Sequence of Glucocorticoid receptor (Homo sapiens) (P04150 whole entry, looked up, the tested form may be a part): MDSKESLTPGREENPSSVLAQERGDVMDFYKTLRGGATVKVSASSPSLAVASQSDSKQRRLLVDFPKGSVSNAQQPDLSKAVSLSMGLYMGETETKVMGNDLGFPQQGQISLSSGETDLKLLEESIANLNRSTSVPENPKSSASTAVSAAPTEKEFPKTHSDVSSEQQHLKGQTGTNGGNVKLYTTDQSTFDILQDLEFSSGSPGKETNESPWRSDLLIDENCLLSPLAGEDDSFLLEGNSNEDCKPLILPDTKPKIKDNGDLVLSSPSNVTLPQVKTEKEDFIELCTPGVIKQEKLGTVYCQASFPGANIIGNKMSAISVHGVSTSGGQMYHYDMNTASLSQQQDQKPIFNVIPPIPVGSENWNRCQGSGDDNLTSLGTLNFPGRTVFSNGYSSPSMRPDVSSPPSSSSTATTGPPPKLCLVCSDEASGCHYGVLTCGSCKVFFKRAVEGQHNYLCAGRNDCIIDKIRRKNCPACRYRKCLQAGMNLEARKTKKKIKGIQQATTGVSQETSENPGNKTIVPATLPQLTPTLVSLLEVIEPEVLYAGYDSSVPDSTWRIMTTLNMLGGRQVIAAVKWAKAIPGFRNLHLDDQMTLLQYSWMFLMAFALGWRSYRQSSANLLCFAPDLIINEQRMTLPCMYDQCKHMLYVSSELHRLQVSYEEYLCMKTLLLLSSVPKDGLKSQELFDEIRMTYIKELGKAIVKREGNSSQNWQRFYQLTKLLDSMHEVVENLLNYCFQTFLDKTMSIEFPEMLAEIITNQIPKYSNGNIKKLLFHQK
# [7] = molecular target: Glucocorticoid receptor (Homo sapiens) (UniProt P04150); assay: GR-EFC Redistribution (AID 451; calls by dose curve; further: potency means the concentration at half of the fitted maximal effect); conditions: CHO-K1 GR-EFC translocation, beta-gal luminescence, 2 h
# How it was run: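 Translocation of GR-ED fusion to nuclear EA restores b-gal, read by luminescence after 1 h room-temperature detection. Engineered CHO-K1 biosensor cells, 1,000/well, exposed 2 h at 37 C to titrations up to 46 uM final.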
# [8] = molecular target: Mitogen-activated protein kinase 10 (Mus musculus) (UniProt Q61831); assay: JNK3 AlphaScreen Assay (AID 530); conditions: JNK3 lysate, c-Jun phosphorylation; series mostly up to 11.4 µM;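 further: kinase came from lysate of stimulated human HepG2 cells; signal reports phosphorylation of biotinylated GST-cJun 1-79 at Ser73 with 10 µM ATP; on the % scale 0 is the no-effect control and ±100 the full control effect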
# How it was run: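 Room-temperature AlphaScreen kinase assay; pre-activated HepG2 lysate as JNK3 source, biotin-GST-cJun(1-79) substrate, 10 uM ATP, compound 15 min preincubation.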
# [9] = molecular target: 3',5'-cyclic-AMP phosphodiesterase 4B (Homo sapiens) (UniProt Q07343); assay: qHTS Assay for Inhibitors of PDE-IV (AID 607; active means well fitted activation curve with a large enough effect in the main read-out, with a control signal flat, not every such curve was filed as active; further: % of control where 0% means no effect); conditions: HEK293 ACTOne CNG channel cells, membrane potential fluorescence; series mostly up to 22.9 µM
# Sequence of 3',5'-cyclic-AMP phosphodiesterase 4B (Homo sapiens) (Q07343 whole entry, looked up): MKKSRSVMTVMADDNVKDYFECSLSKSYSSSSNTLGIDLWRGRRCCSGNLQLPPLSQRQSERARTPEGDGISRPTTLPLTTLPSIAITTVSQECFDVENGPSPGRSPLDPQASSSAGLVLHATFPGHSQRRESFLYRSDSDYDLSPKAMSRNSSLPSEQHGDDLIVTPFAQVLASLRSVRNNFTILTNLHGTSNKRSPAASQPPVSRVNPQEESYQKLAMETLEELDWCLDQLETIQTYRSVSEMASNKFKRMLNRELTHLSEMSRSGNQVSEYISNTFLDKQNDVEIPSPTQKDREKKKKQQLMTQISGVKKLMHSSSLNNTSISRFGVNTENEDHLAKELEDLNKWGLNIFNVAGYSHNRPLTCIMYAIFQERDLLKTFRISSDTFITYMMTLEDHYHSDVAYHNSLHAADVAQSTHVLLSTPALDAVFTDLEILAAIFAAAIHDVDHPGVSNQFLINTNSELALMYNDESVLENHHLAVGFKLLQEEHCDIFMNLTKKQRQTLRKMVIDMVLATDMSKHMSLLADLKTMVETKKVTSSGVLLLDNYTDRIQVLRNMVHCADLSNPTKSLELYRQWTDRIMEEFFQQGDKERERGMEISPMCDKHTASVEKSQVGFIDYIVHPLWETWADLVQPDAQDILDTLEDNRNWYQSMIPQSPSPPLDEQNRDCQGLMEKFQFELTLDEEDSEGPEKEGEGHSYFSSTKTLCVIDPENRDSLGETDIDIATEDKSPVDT
# How it was run: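 Live HEK293 cells with a modified cyclic nucleotide-gated (CNG) channel report intracellular cAMP via membrane-potential dye fluorescence (ex 535/em 590 nm). Endogenous PDE-IV was targeted. Compounds were tested at up to 22.9 uM final; RO 20-1724 100 uM served as control.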
# [10] = molecular target: Cytochrome P450 2C19 (Homo sapiens) (UniProt P33261); assay: qHTS Assay for Inhibitors and Substrates of Cytochrome P450 2C19 (AID 899; active means well fitted inhibition curve with a large enough effect; further: nearly all actives have a fitted effect of over 60% in size; further: potency means the concentration at half of the fitted maximal effect); conditions: recombinant CYP2C19, luciferin-H EGE luminescence; series mostly up to 11.4 µM
# Sequence of Cytochrome P450 2C19 (Homo sapiens) (P33261 whole entry, looked up): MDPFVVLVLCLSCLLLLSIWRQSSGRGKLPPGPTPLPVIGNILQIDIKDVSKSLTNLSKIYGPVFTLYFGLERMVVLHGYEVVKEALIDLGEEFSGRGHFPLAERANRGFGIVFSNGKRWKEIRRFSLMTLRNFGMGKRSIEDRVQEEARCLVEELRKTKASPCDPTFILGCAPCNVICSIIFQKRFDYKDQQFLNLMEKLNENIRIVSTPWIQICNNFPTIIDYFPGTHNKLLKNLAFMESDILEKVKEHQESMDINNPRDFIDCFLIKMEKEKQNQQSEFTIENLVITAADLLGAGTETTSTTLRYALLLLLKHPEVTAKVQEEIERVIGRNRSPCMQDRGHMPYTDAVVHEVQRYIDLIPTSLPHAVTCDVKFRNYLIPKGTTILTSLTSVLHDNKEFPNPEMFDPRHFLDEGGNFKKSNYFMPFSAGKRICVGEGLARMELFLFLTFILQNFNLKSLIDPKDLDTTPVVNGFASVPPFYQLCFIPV
# How it was run: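 Reactions contain 5nM enzyme, 10uM Luciferin-H EGE (KM) and 50mM KPO4; compound preincubates 10 min at 37C, NADPH regeneration starts turnover for 60 min. Luminescence after detection reagent gives activity.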
# [11] = molecular target: Cytochrome P450 2D6 (Homo sapiens) (UniProt P10635); assay: qHTS Assay for Inhibitors and Substrates of Cytochrome P450 2D6 (AID 891; active means well fitted inhibition curve with a large enough effect; further: nearly all actives have a fitted effect of over 60% in size; further: potency means the concentration at half of the fitted maximal effect); conditions: recombinant CYP2D6, luciferin-ME EGE luminescence; series mostly up to 11.4 µM
# Sequence of Cytochrome P450 2D6 (Homo sapiens) (P10635 whole entry, looked up): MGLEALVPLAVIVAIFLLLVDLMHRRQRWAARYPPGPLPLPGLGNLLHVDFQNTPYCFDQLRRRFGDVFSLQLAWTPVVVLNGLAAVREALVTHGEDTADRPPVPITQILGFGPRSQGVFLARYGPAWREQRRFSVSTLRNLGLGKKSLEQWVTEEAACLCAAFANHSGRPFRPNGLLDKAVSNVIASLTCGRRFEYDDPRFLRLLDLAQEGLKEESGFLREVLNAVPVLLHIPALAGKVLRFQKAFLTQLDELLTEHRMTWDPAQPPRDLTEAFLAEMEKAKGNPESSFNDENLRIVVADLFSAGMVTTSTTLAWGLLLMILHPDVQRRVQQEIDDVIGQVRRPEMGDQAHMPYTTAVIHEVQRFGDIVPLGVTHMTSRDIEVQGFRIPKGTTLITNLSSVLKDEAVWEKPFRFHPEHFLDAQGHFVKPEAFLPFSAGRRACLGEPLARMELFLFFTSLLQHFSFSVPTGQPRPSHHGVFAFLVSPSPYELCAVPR
# How it was run: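 Human CYP2D6 (5 nM) with 30 uM Luciferin-ME EGE (at Km) in 100 mM KPO4, compound preincubated 10 min, then NADPH regeneration system for 60 min at room temperature. Luciferin read by luminescence; normalized to 1.43 uM quinidine.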
# [12] = qHTS Assay for Identification of Small Molecule Agonists for Hypoxia Response Element Signaling Pathway (AID 914; active means well fitted activation curve with a large enough effect in the signal ratio, with a control signal flat, not every such curve was filed as active; the % refers to the signal ratio; further: % of control where 0% means no effect); conditions: ME-180 HRE-bla reporter, beta-lactamase ratio, CoCl2, 17 h; activation: stronger effect = higher value
# How it was run: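 ME-180 cells carrying an HRE-driven beta-lactamase reporter were treated with compounds in a titration series plus an EC50 level of CoCl2 for 17 h at 37 degrees Celsius; CCF4 readout as the 460nm/530nm ratio gave AC50 values.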
Compound,Potency [1],"activity change, negative = inhibition [2]",Potency [3],"activity change, negative = inhibition [4]","activity, negative = inhibition [5]",Potency [6],Potency [7],Potency [8],Potency [9],Potency [10],Potency [11],"activity change, negative = inhibition [3]",activation [12]
O=C(SCc1cccc2ccccc12)c1ccc(Cl)cc1,> 11.4 µM,9.24%,0.794 µM (active),-5.94%,7%,> 46 µM,> 9.22 µM,inactive,inactive,1.58 µM (active),,,
O=C(N[C@@]1(C(=O)O)C[C@@H]1c1ccccc1)c1ccccc1,> 11.4 µM,7.86%,inactive,18.8%,10.3%,> 46 µM,> 9.22 µM,inactive,inactive,inactive,,,
CC(C)C(O)(C(C)C)C(C)C,> 11.4 µM,7.29%,inactive,3.44%,13.2%,> 46 µM,> 9.22 µM,inactive,inactive,inactive,,,
Nc1nc(Cl)cc(NCCO)n1,> 11.4 µM,-4.13%,inactive,10.4%,4.67%,> 46 µM,> 9.22 µM,inactive,inactive,inactive,inactive,,
CC(C)CNC(=O)O,> 11.4 µM,8.49%,inactive,0.858%,3.89%,> 46 µM,> 9.22 µM,inactive,inactive,inactive,inactive,,
O=C(O)CCCc1ccc2ccc3ccccc3c2c1,> 11.4 µM,-11.1%,2 µM (active),-6.89%,-2.84%,> 46 µM,> 9.22 µM,inactive,inactive,inactive,inactive,,
CC(=O)OC(C)(C)N=Nc1ccc(Br)cc1,> 11.4 µM,-5.95%,3.16 µM (active),14.8%,2.84%,> 46 µM,> 9.22 µM,inactive,inactive,1.26 µM (active),,,
O=C(O)CC1(C(=O)O)CCCCC1,> 11.4 µM,-1.19%,,7.95%,1.85%,> 46 µM,> 9.22 µM,inactive,inactive,inactive,inactive,5.1% [at 2.29 µM],
O=C1c2ccccc2C(=O)N1CCCSc1ccccc1,> 11.4 µM,-13.4%,1 µM (active),1.88%,-7.77%,> 46 µM,> 9.22 µM,inactive,inactive,0.631 µM (active),,,
CC(C)CNc1nc(N)[nH]c(=O)c1NC=O,> 11.4 µM,9%,inactive,-1.94%,7.03%,> 46 µM,> 9.22 µM,inactive,inactive,inactive,,,
O=C(CCN1CCCCC1)N1CCc2c([nH]c3ccccc23)[C@H]1c1cccnc1,> 11.4 µM,4.71%,,-15.8%,-6.32%,> 46 µM,> 9.22 µM,inactive,inactive,inactive,,-19.7% [at 2.29 µM],
O=C(O)C1CC2(C1)CC(C(=O)O)C2 (stereo not drawn),> 11.4 µM,1.62%,,10.7%,12.7%,> 46 µM,> 9.22 µM,inactive,inactive,inactive,,-6.3% [at 2.29 µM],
Nc1ccc(S(=O)(=O)NCCS(=O)(=O)O)cc1,> 11.4 µM,-2.08%,,6.94%,-3.3%,> 46 µM,> 9.22 µM,inactive,inactive,,inactive,-3.1% [at 2.29 µM],-1.31%
CC(C)(C)c1ccc(O)c(CN(Cc2c(O)ccc3ccccc23)C2CCCCC2)c1,> 11.4 µM,-7.92%,3.98 µM (active),-10.8%,-13.7%,> 46 µM,> 9.22 µM,inactive,inactive,2 µM (active),0.794 µM (active),,2.73%
Cc1c(Cl)c(S(N)(=O)=O)cc(S(N)(=O)=O)c1NC(=O)c1ccc(Cl)cc1,> 11.4 µM,-4.6%,inactive,5.51%,5.58%,> 46 µM,> 9.22 µM,inactive,inactive,inactive,inactive,,
Cc1ccc(N(Cc2ccccc2)Cc2ccccc2)cc1,> 11.4 µM,4.21%,,-17.4%,3.16%,> 46 µM,> 9.22 µM,inactive,inactive,2 µM (active),,-24.2% [at 2.29 µM],
CS[C@]12C(=O)C[C@]3(C)[C@@H](CC[C@@]3(O)C(=O)CO)[C@@H]1CCC1=CC(=O)CC[C@]12C,> 11.4 µM,0.905%,,1.52%,-2.04%,> 46 µM,> 9.22 µM,inactive,inactive,3.16 µM (active),,-24.3% [at 2.29 µM],
Cc1ccc(S(=O)(=O)N2CCC(C(=O)O)(c3ccccc3)CC2)cc1,> 11.4 µM,0.56%,inactive,2.33%,-9.97%,> 46 µM,> 9.22 µM,inactive,inactive,inactive,,,
